Data as given in ChEMBL document CHEMBL3988442, “University of Dundee, Small-Polar-MMV Screening Library” (2021).
Values joined by “and” are separate entries in the source; they are usually repeats but may differ in a detail not shown here. Equal entries are not always repeated. For part of these data: Measured potencies and affinities stand elsewhere.

Key:
Set-up in all cases: scale not given: direction of the effect not stated beside the values
[1] = target: Protein translocase subunit SecA (Escherichia coli (strain K12)) (UniProt P10408); experiment: Assay to Identify E. coli SecA ATPase Inhibitors; assay type: functional; details: 30 µM
Protein translocase subunit SecA (Escherichia coli (strain K12)), sequence (P10408 whole entry): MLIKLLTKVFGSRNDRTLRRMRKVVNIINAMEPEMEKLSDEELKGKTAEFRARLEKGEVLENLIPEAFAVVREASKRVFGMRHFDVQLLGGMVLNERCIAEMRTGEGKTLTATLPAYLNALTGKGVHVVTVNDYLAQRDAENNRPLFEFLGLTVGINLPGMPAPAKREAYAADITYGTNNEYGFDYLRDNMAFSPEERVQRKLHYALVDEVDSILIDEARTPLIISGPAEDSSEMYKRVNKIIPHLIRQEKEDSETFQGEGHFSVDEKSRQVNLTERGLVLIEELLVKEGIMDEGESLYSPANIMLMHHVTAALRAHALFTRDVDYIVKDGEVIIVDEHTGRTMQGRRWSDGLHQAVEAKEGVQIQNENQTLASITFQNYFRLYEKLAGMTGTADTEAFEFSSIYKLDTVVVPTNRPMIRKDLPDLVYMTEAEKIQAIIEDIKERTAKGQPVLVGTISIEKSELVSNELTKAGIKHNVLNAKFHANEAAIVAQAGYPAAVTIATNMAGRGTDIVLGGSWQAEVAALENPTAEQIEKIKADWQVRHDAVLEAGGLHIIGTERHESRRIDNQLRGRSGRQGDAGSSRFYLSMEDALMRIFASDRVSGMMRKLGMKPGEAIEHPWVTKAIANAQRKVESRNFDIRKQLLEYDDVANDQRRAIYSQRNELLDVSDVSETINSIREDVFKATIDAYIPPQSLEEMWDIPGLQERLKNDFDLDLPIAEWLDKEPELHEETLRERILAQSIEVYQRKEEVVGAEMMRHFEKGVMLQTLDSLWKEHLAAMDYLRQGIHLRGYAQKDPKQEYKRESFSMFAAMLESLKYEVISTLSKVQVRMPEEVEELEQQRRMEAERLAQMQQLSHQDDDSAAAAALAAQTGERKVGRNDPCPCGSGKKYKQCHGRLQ

[2] = target: T1, Ubiquitin-activating enzyme e1, putative (Leishmania donovani (strain BPK282A1)) (UniProt E9BSI1); experiment: Leishmania donovani Ubiquitin Activating Enzyme (LdE1); assay type: functional; details: 30 µM
T1 sequence (whole entry): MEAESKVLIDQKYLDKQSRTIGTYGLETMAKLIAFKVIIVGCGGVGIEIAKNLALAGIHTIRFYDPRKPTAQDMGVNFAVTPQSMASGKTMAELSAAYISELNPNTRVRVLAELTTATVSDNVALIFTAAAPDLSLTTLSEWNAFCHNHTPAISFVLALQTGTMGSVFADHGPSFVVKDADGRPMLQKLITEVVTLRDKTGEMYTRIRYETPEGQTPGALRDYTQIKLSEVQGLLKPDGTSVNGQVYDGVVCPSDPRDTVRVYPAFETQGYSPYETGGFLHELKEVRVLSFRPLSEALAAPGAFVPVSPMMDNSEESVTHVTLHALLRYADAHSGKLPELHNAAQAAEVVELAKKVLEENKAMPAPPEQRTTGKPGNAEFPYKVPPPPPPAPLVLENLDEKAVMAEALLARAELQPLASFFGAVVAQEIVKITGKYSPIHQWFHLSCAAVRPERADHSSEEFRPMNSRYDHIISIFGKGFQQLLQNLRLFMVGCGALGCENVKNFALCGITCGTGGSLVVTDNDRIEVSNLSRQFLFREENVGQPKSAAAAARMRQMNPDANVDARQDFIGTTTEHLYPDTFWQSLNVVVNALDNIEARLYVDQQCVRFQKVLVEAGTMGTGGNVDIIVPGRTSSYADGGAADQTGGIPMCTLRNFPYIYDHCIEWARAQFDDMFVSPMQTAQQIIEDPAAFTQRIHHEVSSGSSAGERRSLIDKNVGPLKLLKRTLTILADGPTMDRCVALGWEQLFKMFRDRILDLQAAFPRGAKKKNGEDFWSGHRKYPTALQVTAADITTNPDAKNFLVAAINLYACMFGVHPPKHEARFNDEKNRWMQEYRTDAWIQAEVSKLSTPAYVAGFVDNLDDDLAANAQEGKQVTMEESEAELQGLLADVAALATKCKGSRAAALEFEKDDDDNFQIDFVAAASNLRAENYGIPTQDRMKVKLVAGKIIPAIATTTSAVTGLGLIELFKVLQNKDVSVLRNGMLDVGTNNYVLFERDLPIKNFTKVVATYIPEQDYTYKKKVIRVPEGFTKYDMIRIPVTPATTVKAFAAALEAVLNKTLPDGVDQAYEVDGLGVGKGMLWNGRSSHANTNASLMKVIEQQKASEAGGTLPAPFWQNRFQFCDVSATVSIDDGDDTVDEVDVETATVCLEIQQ

[3] = target: Sialic acid-binding Ig-like lectin 9 (Homo sapiens) (UniProt Q9Y336); experiment: Hs-Siglec9 ALPHAscreen SOP 20170721; details: 10 µM
Sialic acid-binding Ig-like lectin 9 (Homo sapiens), sequence (Q9Y336 whole entry): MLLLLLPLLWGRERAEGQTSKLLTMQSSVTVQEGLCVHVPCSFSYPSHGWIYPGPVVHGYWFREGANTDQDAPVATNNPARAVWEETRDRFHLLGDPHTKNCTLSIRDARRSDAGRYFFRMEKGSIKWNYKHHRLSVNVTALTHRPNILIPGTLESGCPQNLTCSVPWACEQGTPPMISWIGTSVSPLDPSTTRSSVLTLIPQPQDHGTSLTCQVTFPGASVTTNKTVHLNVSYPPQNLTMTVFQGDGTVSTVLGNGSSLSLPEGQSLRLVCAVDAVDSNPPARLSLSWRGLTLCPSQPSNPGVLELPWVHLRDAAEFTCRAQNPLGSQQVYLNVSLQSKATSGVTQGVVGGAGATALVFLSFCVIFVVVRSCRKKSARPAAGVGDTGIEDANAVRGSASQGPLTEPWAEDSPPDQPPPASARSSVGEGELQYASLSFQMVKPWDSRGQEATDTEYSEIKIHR

Trypanosoma cruzi = experiment: Trypanosoma cruzi phosphomannomutase and mannose-1-phosphate guanylyltransferase assay; assay type: functional; details: 10 µM
[4] = target: T2, Arginase-2, mitochondrial (Homo sapiens) (UniProt P78540); experiment: in vitro enzyme assay to detect the production of urea directly proportional to the activity of Arginase II; assay type: functional; note: in the data most compounds retested in dose-response had high values
T2 sequence (whole entry): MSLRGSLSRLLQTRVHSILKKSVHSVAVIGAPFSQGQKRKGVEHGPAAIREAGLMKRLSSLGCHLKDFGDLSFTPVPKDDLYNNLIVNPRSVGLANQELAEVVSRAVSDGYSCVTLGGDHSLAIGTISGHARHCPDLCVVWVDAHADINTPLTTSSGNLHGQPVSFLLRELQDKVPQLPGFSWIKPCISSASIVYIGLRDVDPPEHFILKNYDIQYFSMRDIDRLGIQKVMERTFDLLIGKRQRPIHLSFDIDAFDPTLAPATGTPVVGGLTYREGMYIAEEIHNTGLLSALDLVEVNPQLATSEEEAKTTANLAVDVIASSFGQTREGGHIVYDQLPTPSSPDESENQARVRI

[5] = target: T3, Proteasome subunit beta (Trypanosoma cruzi) (UniProt O96673); experiment: Trypanosoma cruzi proteasome chymotrypsin-like activity (TcProtChymo) assay.; note: in the data most compounds retested in dose-response had high values; assay type: functional; details: 9.37 µM
T3 sequence (whole entry): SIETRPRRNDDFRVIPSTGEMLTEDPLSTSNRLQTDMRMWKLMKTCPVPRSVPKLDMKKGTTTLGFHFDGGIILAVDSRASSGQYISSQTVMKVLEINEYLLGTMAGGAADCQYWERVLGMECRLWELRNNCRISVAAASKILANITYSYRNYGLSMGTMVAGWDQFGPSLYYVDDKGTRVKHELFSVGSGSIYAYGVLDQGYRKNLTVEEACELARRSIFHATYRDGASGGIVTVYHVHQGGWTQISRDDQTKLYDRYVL

N/A = experiment: Trypanosoma cruzi proteasome luciferase counter-screen; assay type: functional; details: 9.37 µM
Homo sapiens = organism: Homo sapiens; experiment: To identify inhibition of the IFN signalling (Jak-Stat) pathway via expression of an eGFP reporter gene under the control of an IFN-stimulated response element (ISRE) containing MxA promoter.; assay type: functional; details: 30 µM
[6] = target: T4, Tyrosyl-tRNA synthetase, putative (Trypanosoma cruzi (strain CL Brener)) (UniProt Q4DSP6); experiment: Trypanosoma cruzi tyrosyl tRNA synthetase (TcYRS) _High Tyrosine SOP; assay type: functional; details: 30 µM; note: in the data most compounds retested in dose-response had high values
T4 sequence (whole entry): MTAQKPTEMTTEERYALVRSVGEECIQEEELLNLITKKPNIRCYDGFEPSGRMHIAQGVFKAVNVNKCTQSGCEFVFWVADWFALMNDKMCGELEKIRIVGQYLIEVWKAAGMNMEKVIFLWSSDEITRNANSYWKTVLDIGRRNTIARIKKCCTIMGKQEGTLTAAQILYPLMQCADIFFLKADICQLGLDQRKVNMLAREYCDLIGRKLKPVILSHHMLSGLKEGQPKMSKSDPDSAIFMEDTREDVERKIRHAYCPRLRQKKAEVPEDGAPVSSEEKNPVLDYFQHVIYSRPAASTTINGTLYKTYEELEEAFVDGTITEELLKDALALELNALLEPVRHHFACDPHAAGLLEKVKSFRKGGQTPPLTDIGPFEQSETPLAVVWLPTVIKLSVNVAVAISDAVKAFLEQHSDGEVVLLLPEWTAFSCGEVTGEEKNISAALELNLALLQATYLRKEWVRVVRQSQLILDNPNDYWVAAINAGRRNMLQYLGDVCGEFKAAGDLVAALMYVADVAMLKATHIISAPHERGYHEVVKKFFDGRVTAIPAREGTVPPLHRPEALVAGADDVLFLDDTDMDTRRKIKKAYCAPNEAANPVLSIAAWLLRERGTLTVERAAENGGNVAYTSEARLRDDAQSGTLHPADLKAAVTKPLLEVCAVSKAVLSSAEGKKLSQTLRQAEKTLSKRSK

[7] = target: T4, Tyrosyl-tRNA synthetase, putative (Trypanosoma cruzi (strain CL Brener)); experiment: Trypanosoma cruzi tyrosyl tRNA synthetase (TcYRS) SOP; assay type: functional; details: 30 µM
[8] = target: Chromo domain-containing protein 1 (Saccharomyces cerevisiae (strain ATCC 204508 / S288c) (Baker's yeast)) (UniProt P32657); experiment: ScCHD-1 Enzyme Inhibition Assay; assay type: functional; details: 30 µM; note: in the data most compounds retested in dose-response had high values
Chromo domain-containing protein 1 (Saccharomyces cerevisiae (strain ATCC 204508 / S288c) (Baker's yeast)), sequence (P32657 whole entry, the tested form may be a part): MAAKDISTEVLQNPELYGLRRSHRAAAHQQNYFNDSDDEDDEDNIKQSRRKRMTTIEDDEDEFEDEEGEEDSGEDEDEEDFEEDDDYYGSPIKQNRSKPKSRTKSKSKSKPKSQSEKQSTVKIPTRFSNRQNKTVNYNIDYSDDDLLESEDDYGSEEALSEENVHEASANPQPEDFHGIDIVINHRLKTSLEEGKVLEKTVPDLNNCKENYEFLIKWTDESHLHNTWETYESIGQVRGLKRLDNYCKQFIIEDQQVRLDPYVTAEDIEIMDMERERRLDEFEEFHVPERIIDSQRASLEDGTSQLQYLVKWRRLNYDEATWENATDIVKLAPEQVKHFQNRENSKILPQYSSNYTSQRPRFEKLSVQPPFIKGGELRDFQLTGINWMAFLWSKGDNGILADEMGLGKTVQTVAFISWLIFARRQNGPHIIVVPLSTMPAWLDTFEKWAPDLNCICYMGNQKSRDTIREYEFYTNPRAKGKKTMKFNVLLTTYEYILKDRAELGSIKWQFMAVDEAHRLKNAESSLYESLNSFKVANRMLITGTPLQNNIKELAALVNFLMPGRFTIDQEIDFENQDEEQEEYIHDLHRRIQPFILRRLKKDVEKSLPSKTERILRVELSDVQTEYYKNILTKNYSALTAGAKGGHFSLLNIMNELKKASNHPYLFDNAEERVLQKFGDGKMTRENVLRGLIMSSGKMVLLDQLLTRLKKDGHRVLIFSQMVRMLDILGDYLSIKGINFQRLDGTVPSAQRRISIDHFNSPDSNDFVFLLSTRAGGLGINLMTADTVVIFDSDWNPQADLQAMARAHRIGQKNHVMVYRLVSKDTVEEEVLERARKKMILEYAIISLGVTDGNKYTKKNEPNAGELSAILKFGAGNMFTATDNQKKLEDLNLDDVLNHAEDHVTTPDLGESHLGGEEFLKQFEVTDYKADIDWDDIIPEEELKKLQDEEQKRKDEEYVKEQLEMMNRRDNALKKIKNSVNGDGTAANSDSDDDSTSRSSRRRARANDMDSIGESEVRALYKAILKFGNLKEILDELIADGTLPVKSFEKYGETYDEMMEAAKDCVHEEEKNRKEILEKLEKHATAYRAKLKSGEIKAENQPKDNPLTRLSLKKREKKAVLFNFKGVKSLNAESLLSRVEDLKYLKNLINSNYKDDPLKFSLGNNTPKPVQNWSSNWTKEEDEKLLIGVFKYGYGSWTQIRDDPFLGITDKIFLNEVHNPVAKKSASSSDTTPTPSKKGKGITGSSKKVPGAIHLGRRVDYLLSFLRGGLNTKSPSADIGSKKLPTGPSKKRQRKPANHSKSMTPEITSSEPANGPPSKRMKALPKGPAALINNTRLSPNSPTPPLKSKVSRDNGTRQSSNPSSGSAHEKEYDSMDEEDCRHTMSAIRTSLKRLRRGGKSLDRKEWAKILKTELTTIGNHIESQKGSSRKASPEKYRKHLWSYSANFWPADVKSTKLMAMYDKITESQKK

[9] = target: AMP-activated protein kinase, AMPK (Homo sapiens) (UniProt P54646+O43741+P54619+Q9UGJ0+Q9Y478+Q13131+Q9UGI9); experiment: AMP-dependent Kinase enzyme assay. An in vitro enzyme assay that detects ADP turnover that is directly proportional to AMPK activity. This uses naive AMPK that is activated during the assay with MK-8722; assay type: functional; details: 30 µM

| Compound | Percent Effect [1] [%] | Percent Effect [2] [%] | Percent Effect [3] [%] | Percent Effect (Trypanosoma cruzi) [%] | Percent Effect ([4]; 33.3 µM) [%] | Percent Effect [5] | Percent Effect (N/A) | Percent Effect (Homo sapiens) [%] | Percent Effect [6] [%] | Percent Effect [7] [%] | Percent Effect [8] [%] | Percent Effect [9] [%] | Percent Effect ([4]; 30 µM) [%] |
| --- | --- | --- | --- | --- | --- | --- | --- | --- | --- | --- | --- | --- | --- |
| CCc1nnc2n1CCN(Cc1csc(-c3ccc(C)o3)n1)C2 | -2.83 | 10.3 | -4.26 | 7.42 | 1.23 | 36.4% and 37.5% and 36.1% | 6.53% and 0.633% | 4.79 | 8.13 | 22.9 | -6.08 |  |  |
| O=C(NCCCN1CCOCC1)c1ccn(-c2ccc3ccccn23)n1 | -0.779 | 6.49 | 1.13 | -2.43 | -4.05 | 30.3% and 30.6% and 42.5% | 15% and 12% | 5.6 | 8.95 | 7.69 | 1.74 |  |  |
| Cc1ccc(NC(=O)C2=CN=S=N2)cc1 | 1.26 | 17.3 | -13.9 | 3.94 | 0 | 84.2% and 80.5% and 69% | 45.6% and 45.1% | 21.4 | 4.23 | 10 | -20.4 |  |  |
| Cc1nccc([C@H]2C[C@@H]3CCN(S(=O)(=O)N(C)C)C[C@H]3O2)n1 | -2.42 | 8.11 | 27.4 | 5.18 | 17.6 | 3.35% |  | -26.1 | 4.3 | 16.1 | -6.72 | -3.13 |  |
| CCn1cc(NC(=O)NCc2ccc3c(c2)OCCO3)cn1 | -3.41 | 20.8 | 4.42 | -2.98 | 4.3 | 7.37% |  | 12.6 | 11.8 | 21.2 | -7.59 |  |  |
| COCc1noc(-c2ccc(N3CCCCC3CO)nc2)n1 (stereo unspecified) | -2.04 | -5.41 | 7.35 | -0.485 | 6.64 | 62% and 48.5% and 57.3% | 26.9% | 2.19 | 0.532 | 0 | -0.226 |  |  |
| CN(C)[C@H]1CCCCN(C(=O)CCc2csc(N)n2)C1 | -6.59 | 2.7 | -1.59 | 1.46 | -0.35 | 9.76% |  | -5.61 | 3.72 | 7.32 | 0.286 |  | 2.7 |
| COc1ccc(-c2ccnc3c2C(=O)CCC3)cc1 | 0.627 | 22.7 | -8.36 | 0.789 | 0.885 | 78.1% and 77.9% and 84.4% | 54.8% and 45.5% | 22.2 | 2.12 | 7.5 | -22.2 |  |  |
| Cc1ccc(N2CC[C@H]3O[C@@H](C(=O)NCc4ccco4)CC[C@H]32)nn1 | -3.84 | 11.7 | -7.1 | 0.487 | 4.05 | 34.9% and 42.6% and 44.7% | 17.7% and 15.6% | 2.02 | 12.1 | 12.8 | -1.01 |  |  |
| CCS(=O)(=O)N(C)C1CCN(C(=O)c2cccc(Cl)c2)CC1 | -3.98 | 16.2 | 1.05 | 4.3 | 11.2 | 9.38% |  | -0.31 | 6.93 | 11 | -6.5 | -9.5 |  |
| Cn1cccc1-c1cc(C(=O)N2CC(c3cccnc3)C2)[nH]n1 | -12.9 | 2.7 | 4.47 | -2.81 | 1.05 | 5.65% |  | 32.9 | -1.6 | 0 | 0.144 |  |  |
| CC(c1cccc(S(N)(=O)=O)c1)N(C)CCOc1ccccc1 (stereo unspecified) | -0.74 | -15.6 | 10.5 | -4.48 | -5.12 | 2.1% |  | 14.4 | -1.96 | -2.35 | 1.25 |  |  |
| COc1ccc2c(c1)OCC(CNC(=O)c1ccc(=O)n(C)c1)C2 (stereo unspecified) | -9.07 | -2.7 | 20.7 | 5.72 | 17.8 | 12.5% |  | 9.66 | 4.79 | 9.76 | 0.784 |  | -5.95 |
| CC(c1nc(C2CC2)no1)N1CCN(Cc2cccc(C#N)c2)CC1 (stereo unspecified) | -5.05 | 15.4 | -15.7 | 5.35 | -4.1 | 10.5% |  | 3.36 | 3.35 | 20.5 | -0.399 |  |  |
| CCn1c(C)cc(C(=O)N2CCCC(n3nc(C)nc3C)C2)c1C (stereo unspecified) | -5.54 | 12.8 | -10.5 | 7.23 | -0.41 | 4.35% |  | 4.11 | 1.44 | 10.8 | -5.05 |  |  |
| N#Cc1cccc(CS(=O)(=O)NCC(O)Cc2ccccc2)c1 (stereo unspecified) | -4.15 | -2.67 | 0.263 | 0.682 | -3.12 | 1.4% |  | 6.52 | 0.546 | 3.7 | 1.24 | 0.717 |  |
